These results are taken from PubChem BioAssay AID463173 (ICCB-Longwood Screening Facility, Harvard Medical School, 2010).

Molecules are shown by their SMILES. The whole screen tested about 52,000 compounds, of which about 1,700 (3.3%) were called active. Cut-off read from the data, not from the text of the source: active = survival mostly below about 52% (no sharp cut-off); inactive = mostly above about 56%. The list comes from a sample in which actives are over-represented; it also holds similar structures and randomly drawn compounds.

For the test, the system named is Wild type. The experiment in a line: growth inhibition of S. aureus wild type versus tarO mutant, primary screen, teichoic acid synthesis inhibitors, RN4220, OD600 (AID 463173). To be noted: S. aureus RN4220 wild type/DeltatarO growth, OD600, 18 h, hits give low values, screened at 18.75 µg/mL (by protocol).
With `O=C(C1CCN(c2ncnc3c2nc2n3CCCCC2)CC1)N1CCN(c2ccccc2F)CC1`, the survival is 82% (inactive). Take `CCC(Sc1nc(-c2ccccc2F)nc2c1Cc1c(CO)cnc(C)c1O2)C(=O)Nc1cc(C)ccc1C` (centres undefined): the survival was 87% (inactive). To `Cc1cc(Br)ccc1NC(=O)C1CCN(S(=O)(=O)c2ccc(Br)s2)CC1` belongs 70% (inactive); to `COc1ccc(CC(=O)Nc2sc3c(c2C(=O)Nc2ccc(C)cc2)CCCCC3)cc1`, 136% (inactive); to `Cc1oc(-c2ccc(C(=O)NCCc3ccc(Cl)cc3)cc2)nc1CSc1ccccc1`, 59% (inactive).

Turning to `COc1ccc(C(=O)N2CCC(c3ccncc3)CC2)cc1OC`, the survival is -6% (active). Take `CC(C)(C)OC(=O)N1CCC(c2c(C(=O)NCc3cccs3)cnn2-c2cccc(F)c2)CC1`: the survival was -6% (active). Then `CC1(C)Cc2ccccc2-c2nnc(-c3ccccc3)n21`, with 95% (inactive). In the case of `COc1cccc(OC)c1C(=O)Nc1ccc(-c2nc3ncccc3o2)cc1`, the survival was 88% (inactive). Then `Cc1cccc(Cc2c(C)nc3nc(SCc4ccccc4F)nn3c2C)c1`, with 91% (inactive); and `N#C/C(=C\c1cn(CC(=O)N2CCCC2)c2ccccc12)C(=O)NC1CC1`, with 103% (inactive); and `CCCN1Cc2cccc(C(=O)Nc3ccc(C(C)=O)cc3)c2C1=O`, with 89% (inactive). To `CCOC(=O)c1cnc2cc(C(F)(F)F)ccc2c1Nc1cc(C)ccc1OC` belongs 67% (inactive); to `COc1ccc(CC(=O)NCCc2csc(-c3ccc(C(F)(F)F)cc3)n2)cc1`, -6% (active). Then `CC(CNC(=O)c1csc2c1CCCCC2)c1ccccc1` (centres undefined), with 0% (active).

For `Cc1cn(C)c(CC(=O)N2CCN(c3ccc(F)cc3)CC2)c1C(=O)O`, the survival is 133% (inactive).

Take `Cc1ccc(-c2nc(CCNC(=O)C(=O)Nc3c(C)cccc3C)cs2)cc1`: the survival is 0% (active). Take `Cc1ccc(NS(=O)(=O)c2ccc3c(c2)NC(=O)C(C)C(=O)N3)cc1F` (centres undefined): the survival was 86% (inactive). Then `CCN1CCN(c2ncc3c(n2)CCN(Cc2ccc(Br)s2)C3)CC1`, with 60% (inactive); and `Cc1ccccc1C(=O)NCC(c1ccc(N(C)C)cc1)N1CCCC1` (centres undefined), with 66% (inactive); and `Cc1ccc(C2CCN(C(=O)Nc3ccc(Cl)c(Cl)c3)C2)cc1` (centres undefined), with -3% (active).

With `Cc1ccc(-c2cc(C(=O)NCc3ccccc3)c3c(-c4ccc(C)cc4)[nH]nc3n2)cc1`, the survival is 75% (inactive). Then `COc1ccc(Cl)cc1NC(=O)c1c(NCc2ccc(C)o2)sc2c1CCCCC2`, with 80% (inactive); and `Cc1ccc(CNC(=O)CCc2c(C)nn(-c3ccc(N4CCOCC4)nn3)c2C)cc1`, with 135% (inactive). To `CCCN(C(=O)Cn1c(=O)oc2cc(Cl)ccc21)c1ccc(C(C)C)cc1` belongs 8% (active); to `CC(C)(C)c1ccc(-c2nc(NC(=O)CSc3ncnc4sc5c(c34)CCCC5)ns2)cc1`, 73% (inactive). Regarding `CCOc1ccc(NC(=O)C(=O)NCCc2sc(-c3ccc(C)cc3)nc2C)cc1`, the survival is 55% (inactive).

As to `CC(C)NC(=O)CCSc1nc(-c2ccc3c(c2)OCO3)cc(C(F)(F)F)n1`, the survival is 77% (inactive). To `Clc1ccc(CNc2ccccn2)cc1` belongs 98% (inactive). Then `Cc1ccc2nc(-c3cccc(NC(=O)c4ccc(Br)o4)c3)oc2c1`, with 7% (active). Regarding `CC1CCN(S(=O)(=O)c2cc(C(=O)Nc3ccc(Br)cc3F)n(C)c2)CC1`, the survival was 77% (inactive). To `O=C(c1ccccc1)n1nc(-c2ccc(Cl)cc2)nc1NCc1ccco1` belongs 25% (active).

`CCc1ccc(-n2c(=O)c3cccnc3n2CC(=O)Nc2cc(OC)ccc2OC)cc1`: the survival was 74% (inactive). As for `COc1ccc(OC)c(NC(=O)CSC2=Nc3ccccc3C3=NC(CCC(=O)NCc4ccccc4)C(=O)N23)c1` (centres undefined), the survival is -3% (active).

As to `CC(C)(C)OC(=O)N1CCC(c2c(C(=O)NCc3ccccn3)cnn2-c2ccccc2Cl)CC1`, the survival was -6% (active). As for `CCc1nn2c(=O)cc(COC(=O)c3ccc(NC(=O)C4CCCCC4)cc3)nc2s1`, the survival was 68% (inactive). To `CCn1cc(C(=O)Nc2ccccc2)c(=O)c2ccc(C)nc21` belongs 111% (inactive); to `O=C(NCCC1=CCCCC1)c1ccc2c(c1)N(Cc1ccc(Cl)cc1)C(=O)c1ccccc1S2(=O)=O`, 104% (inactive); to `COc1ccc(CCNC(=O)c2ccc3c(c2)nc2n3CCCCC2)cc1OC`, 84% (inactive). As for `Cc1cc(S(=O)(=O)Nc2ccc3oc4c(c3c2)CCCC4)ccc1Cl`, the survival was 46% (inactive).

Turning to `Cc1ccc(C)c(N2CCN(C(=O)NC3CCCCC3)CC2)c1`, the survival was 103% (inactive).

`CCN1CCC(N(Cc2ccc(F)cc2)C(=O)Nc2ccc(C)c(F)c2)CC1`: the survival is 87% (inactive). As to `O=C(CCC1N=C2c3ccccc3N=C(SCC(=O)Nc3ccccc3F)N2C1=O)NCc1ccccc1` (centres undefined), the survival was 76% (inactive). To `CCN(CC)C1=C(C(=O)c2ccccc2)NS(=O)(=O)c2ccccc21` belongs 103% (inactive); to `Cc1ccc2cccc(NC(=O)COc3ccccc3Cl)c2n1`, 134% (inactive); to `O=C(CN1CCCN(Cc2ccc(F)cc2)S1(=O)=O)NCc1ccccc1Cl`, 78% (inactive).

With `CC(C)C(c1nnnn1Cc1ccccc1)N1CCCc2ccccc21` (centres undefined), the survival was 122% (inactive).

For the compound `CCc1nn(CC(=O)NCC(C)c2ccccc2)c(=O)c2cc3c(OC)cccc3n12` (centres undefined), the survival is 89% (inactive). In the case of `Cc1ccc(C(C)C)c(OCCn2cc(C(=O)c3ccco3)c3ccccc32)c1`, the survival was 30% (inactive). In the case of `CCc1ccc(NC(=O)CN(c2ccc(C)cc2)S(=O)(=O)c2c(C)nn(C)c2C)cc1`, the survival was 76% (inactive). Then `CCOC(=O)c1cc(S(=O)(=O)Nc2cc(OC)ccc2OC)[nH]n1`, with 123% (inactive); and `Cc1ccc(-c2nc(CCNC(=O)C(=O)Nc3ccc(C)c(C)c3)cs2)cc1`, with -3% (active). Then `CN(Cc1ccccc1)C(=O)COc1ccc(S(=O)(=O)N2CCCC2)cc1`, with 121% (inactive); and `Oc1ccccc1-c1nc(/C=C/c2ccccc2Cl)no1`, with 81% (inactive); and `O=C(c1cc2ccc3cccnc3c2[nH]1)N1CCN(c2cccc(C(F)(F)F)c2)CC1`, with -2% (active). To `CCOc1ccccc1CN1CCc2nc(N3CCN(c4ccccc4F)CC3)ncc2C1` belongs -6% (active); to `CCCNC(=O)Cn1nc(-c2ccc(C)cc2)c2cnc3ccc(CC)cc3c21`, 10% (active); to `Cc1ccc(Nc2nc3ccccc3c3nncn23)c(Cl)c1`, 132% (inactive).

For the compound `Cc1ccc(-c2nc(NC(=O)CSc3cc(C)c4ccccc4n3)ns2)cc1`, the survival was 71% (inactive). Consider `COc1ccc(NC(=O)Nc2nnc(N(CC(C)C)CC(C)C)s2)c(OC)c1`, for which the survival is 96% (inactive). Take `COc1ccccc1N1CCN(C(=O)c2cc(-c3ccccc3O)on2)CC1`: the survival is 66% (inactive). `O=c1[nH]c2ccc(N=Cc3ccccc3C(F)(F)F)cc2[nH]1`: the survival is 116% (inactive). `Cc1ccc(NC(=O)c2ccccc2Br)c(C(=O)c2ccccc2)c1`: the survival was 25% (inactive). To `COc1ccc(-c2nc(CSCC(=O)NCc3ccccc3Cl)c(C)o2)cc1OC` belongs 70% (inactive); to `CCc1ccc(-c2nn(CC(=O)NC3CCCCC3)c3c2cnc2ccc(F)cc23)cc1`, 68% (inactive).

Consider `Cc1cccc(OC(C)C(=O)N2CCC(c3nc4ccccc4o3)CC2)c1C` (centres undefined), for which the survival is 74% (inactive). Then `COc1ccc(-c2noc(COc3ccc(Br)cc3C)n2)cc1OC`, with 11% (active); and `Cc1ccc(CNS(=O)(=O)c2ccc3[nH]c4c(c3c2)CCCC4)cc1`, with 82% (inactive). As for `CC1=C(C#N)C(NC(=O)c2ccccc2Cl)(C(F)(F)F)C(=O)N1` (centres undefined), the survival was 139% (inactive). Then `CCOC(=O)c1c(-c2ccccc2)oc2ccc(NS(=O)(=O)c3ccc(C)cc3)cc12`, with 28% (inactive); and `COc1ccc(Nc2cc(C(=O)NCc3ccccc3)c3ccccc3n2)cc1`, with 112% (inactive); and `Fc1ccc(Nc2c3c(nc4ccccc24)CCC3)cc1`, with 70% (inactive). Regarding `COc1ccc(-c2cc(C(F)(F)F)nc(SCC(=O)NCc3ccc(F)cc3)n2)cc1`, the survival was 90% (inactive). For `Cc1ccc(CNC(=O)CSCc2nc(-c3ccc(Cl)cc3)oc2C)cc1`, the survival was 88% (inactive). To `CC(C)NC(=O)C1CCCCC1C(=O)O` (centres undefined) belongs 88% (inactive); to `COc1ccc(OC)c(Nc2ncnc3c2cnn3-c2ccc(C)cc2)c1`, 14% (active); to `Cc1ccc(-c2nnc3c4ccccc4c(-c4ccccc4)nn23)cc1`, 123% (inactive). With `COc1ccccc1CNC(=O)c1ccc2c(c1)N(Cc1cccc(Cl)c1)C(=O)c1ccccc1S2(=O)=O`, the survival was 10% (active).

Turning to `CCCN1C(=O)c2[nH]nc(-c3ccccc3O)c2C1c1ccc(OCc2ccccc2)c(OC)c1` (centres undefined), the survival is 64% (inactive).

As to `CCc1ccccc1NC(=O)Nc1ccc2snnc2c1`, the survival was 82% (inactive). As to `COc1ccc(CNC(=O)C2CCN(c3nc4ccccc4[nH]3)CC2)cc1OC`, the survival was 47% (inactive). To `O=C(Nc1c(C(=O)N2CCN(c3ccc(F)cc3)CC2)oc2ccccc12)c1ccco1` belongs 88% (inactive). Then `Cc1ccc2c(c1)sc1nc(=O)n(-c3ccc(Cl)cc3)c(=O)n12`, with 77% (inactive). To `COCCNc1c(-c2ccc(N)cc2)nc2ccc(C)cn12` belongs 101% (inactive); to `COc1cccc(NC(c2nnc(-c3ccccc3)o2)c2ccc(F)cc2Cl)c1` (centres undefined), 56% (inactive). `COc1ccc(NC(=O)c2ccc(-c3nc(COc4ccccc4)c(C)o3)cc2)cc1`: the survival is 84% (inactive). To `CCOC(=O)c1ccccc1NC(=O)CSc1nc(=O)[nH]c2c1CCC2` belongs 77% (inactive); to `Cc1ccc(OC(=O)c2snnc2C)cc1C`, 117% (inactive).

With `O=C(COCc1cc(-c2ccco2)on1)Nc1cc(Cl)ccc1O`, the survival is -2% (active). To `CCc1nn(CC(=O)NCc2cccc(OC)c2)c(=O)c2cc3cc(F)ccc3n12` belongs 69% (inactive); to `Cc1ccc2c(c1)sc1nc(=O)n(-c3cccc(Cl)c3)c(=O)n12`, 70% (inactive); to `COc1ccc(NC(=O)CSC2=Nc3ccccc3C3=NC(CCC(=O)NCc4ccco4)C(=O)N23)cc1` (centres undefined), 60% (inactive). Consider `Cc1ccc(CNC(=O)CN2C(=O)CCn3nc(-c4ccccc4)cc32)cc1`, for which the survival is 68% (inactive). Then `COc1ccc(NS(=O)(=O)c2ccc3c(c2)n(C)c(=O)c(=O)n3C)cc1Cl`, with 77% (inactive).
